Assay outcomes as filed in PubChem.
SENP8 block-1: SENP8 protease inhibition. inhibition, % at 10 µM. 330,000 compounds, 1.2% hits. purified SENP8, Z-RLRGG-aminoluciferin cleavage, luminescence. Q96LD8; in the data active means inhibition above about 50%
PPC-1+TRAIL kill: PPC-1 cancer cell killing with TRAIL present; cell killing (% activity), % at 4 µM or 5 µM; PPC-1 cells + TRAIL, ATPLite viability luminescence; 220,000 compounds, 0.41% hits;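 active means cell killing above 50% in the first pass at 4 µM, then a duplicate retest at 5 µM averaging 50% or more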;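 further: plate controls were cells with TRAIL plus DMSO for no effect and medium-only wells lacking cells for full effect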
SENP8 block-2: SENP8 (human) protease inhibition; Q96LD8; recombinant SENP8, Nedd8 substrate fluorescence; inhibition, % at 20 µM; 360,000 compounds, 0.64% hits; in the data active means inhibition mostly above about 40%, no sharp cut-off; inactive means mostly below about 27%
C8 TRAIL sens: caspase-8 TRAIL sensitization; 360,000 compounds, 1% hits; NB7+C8 cells + TRAIL, ATPlite viability luminescence; AID 624354; inhibition (viability loss, TRAIL sensitization), % at 10 µM;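 active means compounds causing at least 50% loss of cell viability in the single-dose screen, relative to plate controls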
SENP7 inh: SENP7 protease inhibition | inhibition, % at 5 µM | 330,000 compounds, 1.5% hits | recombinant SENP7, Z-RLRGG-aminoluciferin luminescence, 40 min | Q9BQF6;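 active means inhibition above about 50% at the single test dose, limit read from the data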;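 further: plate controls were DMSO with enzyme for no effect and no enzyme buffer wells for full effect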
SENP6 inh: blocks the human protease SENP6; Recombinant SENP6 catalytic domain, aminoluciferin luminescence; inhibition, % at 10 µM; 330,000 compounds, 1.8% hits;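 active means inhibition above about 50% at the single tested dose, limit read from the data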;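 further: plate controls were DMSO wells with enzyme for no effect and DMSO wells lacking enzyme for full effect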
Target sequence (Q9GZR1 628-1112 limits assumed): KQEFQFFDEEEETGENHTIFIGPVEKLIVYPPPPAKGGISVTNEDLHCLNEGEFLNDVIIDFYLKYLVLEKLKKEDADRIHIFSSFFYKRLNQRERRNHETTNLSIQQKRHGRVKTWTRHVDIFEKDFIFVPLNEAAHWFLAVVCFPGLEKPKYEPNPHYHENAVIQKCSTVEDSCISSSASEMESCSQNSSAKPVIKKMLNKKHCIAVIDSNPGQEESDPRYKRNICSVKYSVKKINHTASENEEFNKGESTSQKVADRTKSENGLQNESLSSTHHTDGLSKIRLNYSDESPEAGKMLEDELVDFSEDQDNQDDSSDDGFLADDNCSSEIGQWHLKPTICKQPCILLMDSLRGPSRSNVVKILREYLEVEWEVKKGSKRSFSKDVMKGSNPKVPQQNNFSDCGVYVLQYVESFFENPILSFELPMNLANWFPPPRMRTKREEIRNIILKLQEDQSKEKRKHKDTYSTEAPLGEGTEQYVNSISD
SENP8 confirm: human SENP8 inhibition, confirmed | 6,200 compounds, 40% hits | Recombinant SENP8, Z-RLRGG-aminoluciferin luminescence, 60 min | inhibition, % at 12.5 µM | shares compounds with SENP7 inh;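 active means mean inhibition across replicates above about 50%, limit read from the data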
SENP6 confirm: human SENP6 inhibition, confirmed. 6,200 compounds, 58% hits. AID 488915. recombinant SENP6, Z-RLRGG-aminoluciferin luminescence. shares compounds with SENP7 inh. inhibition, % at 12.5 µM
SENP7 confirm: human SENP7 inhibition, confirmed. inhibition, % at 12.5 µM. recombinant SENP7, Z-RLRGG-aminoluciferin luminescence, 40 min. 6,200 compounds, 69% hits. shares compounds with SENP7 inh
Casp3 SENP sel: caspase-3 inhibition (SENP selectivity assay); shares compounds with SENP7 inh; purified caspase-3, Z-DEVD-aminoluciferin luminescence, 60 min; inhibition, % at 12.5 µM; 6,200 compounds, 60% hits;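 active means mean inhibition above about 50%, limit read from the data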;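 further: plate controls were enzyme with DMSO for no effect and wells without caspase-3 for full effect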
Target sequence (P42574 28-227 limits assumed): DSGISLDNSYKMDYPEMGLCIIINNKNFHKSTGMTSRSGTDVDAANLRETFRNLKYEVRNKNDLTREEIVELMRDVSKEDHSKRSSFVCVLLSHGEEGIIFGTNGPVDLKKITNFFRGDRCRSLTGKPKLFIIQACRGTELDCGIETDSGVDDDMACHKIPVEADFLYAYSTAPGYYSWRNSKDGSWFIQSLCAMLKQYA
SENP luc ctr: luminescence interference (SENP counter-screen); shares compounds with SENP7 inh; Pre-incubated SENP8/Z-RLRGG-aminoluciferin, luciferase luminescence interference; inhibition, % at 12.5 µM; 6,200 compounds, 39% hits; AID 488919;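 active means mean inhibition above about 50% when retested at one dose, limit read from the data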;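 further: plate controls were DMSO wells with completed reaction for no effect and substrate without enzyme for full effect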
Starred values were filed as active, the others as inactive; i = inactive; . = not tested or not shown. Hits are enriched below; roughly 3% of the tested compounds scored in any of these assays.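 How the source made its calls, unless noted: active means mean inhibition above about 50% in the one-dose retest (limit read from the data); inactive means the rest.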

SMILES	SENP8 block-1	PPC-1+TRAIL kill	SENP8 block-2	C8 TRAIL sens	SENP7 inh	SENP6 inh	SENP8 confirm	SENP6 confirm	SENP7 confirm	Casp3 SENP sel	SENP luc ctr
COc1ccccc1C(=O)NCCNc1ccc([N+](=O)[O-])cc1Cl	-9.2	.	19.9	-6.0	10.1	-10.3	.	.	.	.	.
COc1cccc(NC(=O)COC(=O)c2c(C)nn(-c3ccccc3)c2C)c1	65.4*	.	9.6	15.0	73.5*	75.9*	70.8*	66.7*	90.4*	69.7*	74.7*
COc1ccc(Cl)cc1NC(=S)N1CCN(S(C)(=O)=O)CC1	0.8	19.0	24.0	0.5	-2.9	-15.8	.	.	.	.	.
CCNC(=O)Oc1ccc[nH]c1=O	13.0	2.6	16.3	-15.3	14.0	51.2*	-3.4	0.0	-6.0	4.0	3.0
CCOc1ccc(/C=N/Nc2ccccn2)cc1	91.4*	45.1	10.3	59.1*	95.0*	83.7*	62.9*	93.6*	101.9*	64.8*	12.2
C/C(=N\NC(=O)c1ccc2ccccc2c1)c1cccs1	69.9*	.	-4.1	55.1*	83.3*	84.1*	54.2*	52.8*	92.8*	84.1*	10.3
Cc1ccc(C)c(-n2c(-c3ccc(Br)cc3)csc2=NC(=O)c2ccccc2F)c1	10.8	0.0	-276.9	13.1	1.1	-11.9	.	.	.	.	.
COc1ccc(Cl)c2sc(N(CCN(C)C)C(=O)C3=COCCO3)nc12	.	.	7.4	11.3	.	.	.	.	.	.	.
Cn1cccc1C(=O)Nc1nc(-c2ccccn2)cs1	43.3	17.3	11.6	14.6	62.0*	74.1*	76.0*	76.1*	92.6*	84.3*	77.8*
Cc1ccccc1C(=O)O/N=C(\N)c1ccc([N+](=O)[O-])cc1	1.4	.	12.3	-14.8	-7.0	1.6	.	.	.	.	.
Cc1c(N(C)S(=O)(=O)c2ccc(Cl)c(C(=O)N3CCC(C(N)=O)CC3)c2)c(=O)n(-c2ccccc2)n1C	11.9	.	11.7	-1.3	-5.5	-18.1	.	.	.	.	.
CCCCCC/C=N/Nc1nnc(Cc2ccc(OC)c(OC)c2)c(=O)[nH]1	4.1	.	-5.8	-19.1	-0.8	-20.8	.	.	.	.	.
O=C(/C=C/c1ccc2c(c1)OCO2)c1ccc[nH]1	58.5*	25.0	-421.6	25.4	77.7*	77.3*	72.9*	64.3*	90.7*	40.6	68.6*
COc1ccc(-c2cc(C(=O)Nc3cccnc3)no2)cc1OC	-10.1	.	-52.8	-3.8	-17.9	-12.4	.	.	.	.	.
CC(=C\c1ccccc1)/C=C1/SC(=S)N(CCC(=O)O)C1=O	88.6*	.	17.1	9.2	1.9	91.2*	30.4	91.9*	94.3*	80.0*	50.9*
Oc1[nH]c2ccccc2c1N=Nc1nc2ccccc2s1	55.4*	19.2	29.2	33.7	89.2*	71.7*	39.7	31.8	50.7*	35.9	42.9
c1ccc(Cn2ccc(-c3cnc(-c4ccccc4)s3)n2)cc1	64.1*	12.1	i	19.5	79.9*	81.0*	8.8	78.0*	91.8*	62.9*	64.3*
COC(=O)c1c(C)nc2nonc2c1N	-4.7	5.9	-399.1	-5.5	-6.1	-15.2	.	.	.	.	.
Cc1csc2nc(CSc3ccc(Cl)cc3)cn12	46.0	-3.4	11.2	15.6	53.4*	79.7*	77.5*	76.7*	91.7*	67.3*	72.1*
OC(Cc1ccccc1)c1ncc(-c2ccc3ccccc3c2)[nH]1 (stereo not drawn)	.	.	-234.3	18.0	.	.	.	.	.	.	.
CCc1cccc(C)c1NC(=O)C1CCN(c2nn3c(=O)cc(C)nc3s2)CC1	-13.3	.	-6.4	10.5	-16.5	-23.3	.	.	.	.	.
COc1ccc(NC(=O)c2c(C)nn(-c3ccccc3)c2Cl)cc1	-15.1	.	28.0	-3.5	-12.3	-5.1	.	.	.	.	.
CCOc1ccc(C2C(C(=O)c3cccs3)=C(O)C(=O)N2CCN2CCOCC2)cc1 (stereo not drawn)	6.8	.	14.2	-9.5	-0.4	-11.4	.	.	.	.	.
O=C(Oc1cccc2c(O)cccc12)c1ccco1	.	.	16.0	8.8	.	.	.	.	.	.	.
c1ccc2c(Nc3nnc(-c4ccncc4)s3)cccc2c1	45.7	18.3	-105.0	29.7	3.4	61.1*	15.3	51.4*	81.1*	48.1	4.7
SMILES	SENP8 block-1	PPC-1+TRAIL kill	SENP8 block-2	C8 TRAIL sens	SENP7 inh	SENP6 inh	SENP8 confirm	SENP6 confirm	SENP7 confirm	Casp3 SENP sel	SENP luc ctr
CCC(CC)NC(=O)Cc1ccc(F)cc1	0.2	1.3	3.2	-9.0	4.1	-5.2	.	.	.	.	.
Cc1cc(S(=O)(=O)c2ccc(Cl)cc2)nc(S(=O)(=O)c2ccc(Cl)cc2)c1C#N	.	.	-395.4	19.3	.	.	.	.	.	.	.
c1ccc(-c2noc(-c3ccncc3)n2)nc1	79.1*	15.1	6.3	25.0	4.3	80.8*	80.6*	81.9*	96.5*	96.0*	82.8*
Nc1c(C(=O)NCc2ccc3c(c2)OCO3)c2nc3ccccc3nc2n1CCCN1CCOCC1	91.4*	-9.8	-277.0	7.3	4.1	92.0*	10.0	7.7	-3.3	2.7	-4.7
Cc1ccc(-c2nnc(-c3ccccc3Br)o2)cc1	86.1*	.	12.7	58.4*	82.6*	89.7*	7.1	87.9*	98.2*	74.2*	75.9*
COc1cc(C2N=C(c3ccccc3)NO2)cc(Br)c1O (stereo not drawn)	77.2*	9.4	-165.4	0.9	28.0	91.2*	85.0*	84.0*	91.7*	58.1*	85.2*
CC(C)(C)c1ccc(C(=O)Nc2cnccn2)cc1	28.9	-15.7	9.6	74.8*	55.0*	52.4*	38.3	47.4	60.3*	63.0*	30.0
COc1ccc(-c2nc(S(=O)(=O)c3ccccc3)c(NCCCN3CCOCC3)o2)cc1	-2.3	.	-7.8	-3.8	6.8	-8.8	.	.	.	.	.
CC(=O)N1N=C(c2ccc(C)cc2)OC1c1ccc(C)cc1 (stereo not drawn)	2.6	12.7	4.9	-10.3	20.4	45.8	.	.	.	.	.
Fc1ccc(-c2csc(Nc3ccccn3)n2)c(F)c1	86.9*	.	-2.8	56.5*	86.0*	86.5*	72.5*	87.3*	99.2*	67.6*	47.2
Cc1c(C(=O)Nc2nc3ccccc3[nH]2)oc2ccc(Br)cc12	-3.9	17.5	-158.4	12.4	47.7	-27.6	.	.	.	.	.
COc1cccc(-c2nc(-c3ccc(C(=O)O)cc3)no2)c1	95.4*	.	-12.1	25.4	97.2*	99.0*	99.2*	99.9*	103.2*	99.1*	86.4*
